Common to all, as to assay: Cytotoxic Profiling of Annotated Libraries Using Quantitative High-Throughput Screening (AID 1296008); also: nearly all actives have a fitted effect of over 60% in size
Common to all, as to conditions: Five cell lines viability, CellTiter-Glo ATP luminescence, 48-72 h; max response: stronger effect = lower value

The test system of assay [1] is CRL-7250. In outline:
(§1)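 Cytotoxicity was measured as CellTiter-Glo ATP luminescence, read after 10 min at room temperature. Compound treatment of the cells lasted 48 or 72 hr at 37 degrees Celsius in a qHTS format.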

Assay [2] deals with HEK293. The gist of the method:
as §1

The subject of assay [3] is HaCat. The gist of the method:
as §1

Assay [4] has as its system KB-3-1. The gist of the method: as §1
For assay [5], the system named is NIH3T3. In outline: as §1

The structures appear in SMILES notation. Results filed as inconclusive are left out. Unmarked numbers belong to inactive results. Activity calls are given as the source filed them. Calls follow the shape of the dose curve; as a rule, active = well fitted inhibition curve with a large enough effect; inconclusive = small, poorly fitted or top-dose-only effect; inactive = flat fitted curve, though single readings scatter.
% is scaled to controls: 0 for no effect and ±100 for the full control effect; potency is read from the fitted curve at half-maximal effect.

As to `Cn1c2ccc(F)cc2c2c(C(=O)N3CCCC3)cn(-c3ccccc3)c(=O)c21`, the compound was classed as inactive in assay [1] and in assay [4]. Also, the max response was -22.1% in assay [2], -0.557% in assay [3] and -3.48% in assay [5].
For the compound `CC(C)C(=O)OC[C@H]1O[C@H](O[C@H]2O[C@H](CO)[C@@H](O)[C@H](O)[C@H]2O)[C@H](O)[C@@H](O)[C@@H]1O`, the max response in assay [1] is -1.64%; in assay [2], 3.34%; in assay [3] it was 0.512%; in assay [5], -1.4%. The compound was classed as inactive in assay [4].
For the compound `CC1=C(C(=O)OCc2ccccc2)C(c2ccc(-c3ccccc3)cc2)NC(=O)N1CCCCCC(=O)O` (stereo not given), the max response in assay [1] was -0.424%; in assay [2], -21.5%; in assay [3], -18.2%. In addition, the call in assay [4] was inactive.
In the case of `C/C=C(/COC(=O)/C(C)=C/C)C(=O)OC(CC)c1ccc(OC)c(OC)c1` (stereo not given), the max response in assay [1] was 3.89%; in assay [2], 4.08%; in assay [3], 3.4%; in assay [4], 9.77%; in assay [5], 1.56%.
In the case of `OC[C@H]1O[C@@H](OCCc2ccccc2)[C@H](O[C@@H]2OC[C@](O)(CO)[C@H]2O)[C@@H](O)[C@@H]1O`, the max response in assay [1] was -6.82%; in assay [2], -11.4%; in assay [3], 0.135%; in assay [5], 1.81%. Also, the outcome in assay [4] was inactive.
As for `COc1ccc(N2CCOCC2)c2sc(NC(=O)N3CCC(C)(O)CC3)nc12`, the max response in assay [1] was 0.434%; in assay [2], -6.66%; in assay [3], 3.93%; in assay [5], -12%. Besides, the call in assay [4] was inactive.
In the case of `CC(=O)O[C@@H](CO[C@@H]1O[C@H](CO)[C@H](O)[C@H](O)[C@H]1O)[C@]1(C)C=C2CC[C@@H]3C(C)(C)[C@@H](O)CC[C@@]3(C)[C@@H]2CC1`, the max response in assay [1] was -3.06%; in assay [2] it was -1.31%; in assay [3], 2.2%; in assay [4] it was 2.92%; in assay [5], 4.41%.
Regarding `CN(c1ccccc1CNc1nc(Nc2ccc3c(c2)CC(=O)N3)ncc1C(F)(F)F)S(C)(=O)=O`, the Potency in assay [1] is 16400 nM (active); in assay [2], 2310 nM (active); in assay [3], 8200 nM (active); in assay [4] it was 6510 nM (active); in assay [5], 5800 nM (active).
In the case of `COc1ccc(/C=C/C(=O)O[C@@H]2[C@@H](O)[C@@H](O)[C@H](O[C@@H]3C=C(CO)[C@H]4[C@H](O[C@@H]5O[C@H](CO)[C@@H](O)[C@H](O)[C@H]5O)OC=C[C@H]43)O[C@H]2C)cc1O`, the max response was 0.875% in assay [1]; -69.5% in assay [2]; -15% in assay [3]; -14.4% in assay [4]; -43% in assay [5].
On to `O=C(CC(c1ccccc1)c1ccccc1)N1CCN(C(c2ccccc2)c2ccccc2)CC1`, for which the max response is -24.4% in assay [1] and -29% in assay [3]. Besides, the Potency in assay [2] was 20600 nM (active); in assay [4], 18400 nM (active).
With `C=C(CO)C12OC1C1(C)C(=CC2=O)C(O)C(O)CC1C` (stereo not given), the max response in assay [1] was -0.172%; in assay [2], -0.602%; in assay [3], -9.32%; in assay [4] it was 3.94%; in assay [5], -6.8%.
For `C[C@@]12C[C@]3(O)O[C@H](O1)[C@]1(COC(=O)c4ccccc4)[C@H]3C[C@@]12O[C@@H]1O[C@H](CO)[C@@H](O)[C@H](O)[C@H]1O`, the max response in assay [1] was 0.654%; in assay [2], 0.308%; in assay [3], -7.15%; in assay [4], 8.38%; in assay [5], 3.01%.
For the compound `CC(C)c1c2cc(-c3ccnc(NC4CCC(NC5CCOCC5)CC4)n3)ccc2nn1C` (stereo not given), the Potency in assay [1] is 580 nM (active); in assay [2], 130 nM (active); in assay [3], 1640 nM (active); in assay [4] it was 231 nM (active); in assay [5], 1030 nM (active).
As for `CC1=CC(=O)CC2C1(O)CCC(C)C21CC(c2ccoc2)OC1=O` (stereo not given), the max response in assay [1] is -9.3%; in assay [2], -14.1%; in assay [3], -50.8%; in assay [4], -1.68%; in assay [5], -0.573%.
In the case of `CCOc1cc(C)c(Cl)cc1S(=O)(=O)n1cnc2ccccc21`, the max response in assay [1] was -6.19%; in assay [2], -19.4%; in assay [3] it was -29.2%. The outcome in assay [4] was inactive.
Take `COc1nc2sc(C(=O)NC3CC3)c(N)c2c(C)c1Cl`: the results for the max response in assay [1], in assay [2] and in assay [3] were -8.27%, -8.8% and -34.1%, respectively. In addition, in assay [4], the compound was called inactive.
As for `CO[C@H]1/C=C/C=C/C=C/C[C@H](OC(=O)[C@@H](C)NC(=O)C2CCCCC2)[C@H](C)[C@@H](O)/C(C)=C/CCc2cc(O)cc(c2)NC(=O)C1`, the Potency in assay [1] was 306 nM (active); in assay [2] it was 343 nM (active); in assay [3], 1090 nM (active); in assay [4], 544 nM (active).
For `C[C@@H]1C[C@@H]([C@@H](O)C(C)(C)O)O[C@H]2C[C@@]3(C)C(=C12)C[C@H](O)[C@H]1[C@@]2(C)CCC(=O)C(C)(C)C2CC[C@@]13C` (stereo not given in full), the max response in assay [1] is 0.566%; in assay [2], 3.48%; in assay [3], -11.9%; in assay [4], 5.24%; in assay [5] it was -0.489%.
The like results for `CC1COC2(OC3CC4C5CC(O[C@@H]6O[C@H](C)[C@@H](O[C@@H]7O[C@@H](C)[C@H](O)[C@@H](O)[C@H]7O)[C@H](O)[C@H]6O)C6CC(O)CCC6(C)C5CCC4(C)C3C2C)C(O)C1` (stereo not given in full) were, in that order, -20%, 3.68%, -23.5%, 7.16% and 4.8%.

The record behind these values is PubChem BioAssay (NCATS).
